Screening data from PubChem.
p53 reactivation: qHTS assay for re-activators of p53 using a Luc reporter; H1299 p53-A138V BP100-luciferase reporter, luminescence, 24 h; 320,000 tested, 0.063% active; Potency, µM (highest dose often 92.2 µM), without a hit: at the top dose activity change, positive = activation, usual class: activators; note: % of control where 0% means no effect; nearly all actives have a fitted effect of over 45% in size
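p53-null H1299 cells stably carrying temperature-sensitive p53-A138V and a BP100-luciferase reporter were pinned with compounds (4-point, 1:5 series) and held 24 hrs at 37 deg C. Luminescence was read 10 min after detection reagent.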
ELG1 genotox: qHTS screen for small molecules that induce genotoxicity in human embryonic kidney (HEK293T) cells expressing luciferase-tagged ELG1. HEK293T ELG1-luciferase reporter, luminescence, 16 h. Potency, µM (doses to about 46 µM), for the others: at the top dose activity change, positive = activation, usual class: activators. 330,000 tested, 1.3% active. AID 504466, 2011; note: % of control where 0% means no effect; nearly all actives have a fitted effect of over 60% in size
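Luminescence read-out: rising ELG1-luciferase signal, reflecting elevated ELG1 protein under genetic stress, flags genotoxic compounds. Cells were treated for 16 hr at 37 °C before ONE-Glo detection.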
SMN2 splice up: qHTS Assay for Enhancers of SMN2 Splice Variant Expression; HEK293 SMN2-luciferase splicing reporter, luminescence, 30-36 h; AID 1458, 2008; 210,000 tested, 2.8% active; Potency, µM (top dose mostly 46.1 µM), for the others: top-dose activity change, positive = activation, most hits filed as activators; note: % of control where 0% means no effect; nearly all actives have a fitted effect of over 55% in size
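qHTS luciferase splicing reporter: luminescence rises when SMN2 exon 7 is included in transfected HEK293 cells. Compound exposure lasted 30-36 h at 37C, with 4.5 mM final sodium butyrate as control, followed by a ONE-Glo read.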
FLuc modulator: qHTS profiling assay for firefly luciferase inhibitor/activator using purifed enzyme and Km concentrations of substrates (counterscreen for miR-21 project); Luciferin 4-monooxygenase (Photinus pyralis), P08659; purified FLuc, Km substrates, luminescence inhibition; Potency, µM (titrated, usually from 57.5 µM), for inactives: at the highest dose activity change, negative = inhibition, most hits filed as inhibitors; 360,000 tested, 6.9% active;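 note: plate controls were vehicle for no effect and reference inhibitor for full effect; nearly all actives have a fitted effect of over 55% in size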
Target sequence (P08659 whole entry, looked up): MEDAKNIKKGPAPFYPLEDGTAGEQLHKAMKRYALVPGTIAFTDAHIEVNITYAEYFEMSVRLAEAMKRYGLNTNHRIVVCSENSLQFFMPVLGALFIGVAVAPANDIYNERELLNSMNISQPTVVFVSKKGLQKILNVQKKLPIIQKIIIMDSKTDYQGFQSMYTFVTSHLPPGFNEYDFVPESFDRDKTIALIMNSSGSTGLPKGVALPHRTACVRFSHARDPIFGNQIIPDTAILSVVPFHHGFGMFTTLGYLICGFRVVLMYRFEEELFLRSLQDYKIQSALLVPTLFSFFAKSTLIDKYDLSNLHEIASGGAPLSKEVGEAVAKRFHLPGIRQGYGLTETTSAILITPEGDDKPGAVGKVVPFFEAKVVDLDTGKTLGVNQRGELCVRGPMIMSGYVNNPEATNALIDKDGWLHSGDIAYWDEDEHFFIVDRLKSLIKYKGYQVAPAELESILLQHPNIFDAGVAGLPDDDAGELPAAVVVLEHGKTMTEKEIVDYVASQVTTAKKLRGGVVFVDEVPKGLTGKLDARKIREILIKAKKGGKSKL
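Biochemical qHTS of compounds, final roughly 60 µM downward over six points, against 10 nM purified firefly luciferase using Km concentrations of substrates (10 uM D-luciferin, 10 uM ATP) in Tris acetate pH 7.5 buffer; luminescence output.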
Rab9 prom act: qHTS Assay for Rab9 Promoter Activators; Huh7 Rab9 promoter-luciferase reporter, luminescence, 24 h; Potency, µM (doses to about 9.22 µM), inactives show at the highest dose activation, negative = inhibition, hits mostly activators; 320,000 tested, 2.8% active; note: % of control where 0% means no effect; nearly all actives have a fitted effect of over 60% in size
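Luminescence read-out: Huh7 cells stably expressing Rab9-luciferase, treated 24 h with compound at 37 °C, then lysed with luciferase reagent for 10 min at ambient before reading.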
NPC1 promoter act: qHTS Assay for NPC1 Promoter Activators; AID 485313, 2010; 320,000 tested, 2.4% active; Potency, µM (series often up to 9.22 µM), inactives show top-dose activation, most hits filed as activators; Huh7 NPC1 promoter luciferase reporter, 24 h; note: % of control where 0% means no effect; nearly all actives have a fitted effect of over 60% in size
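Stable NPC1-promoter luciferase Huh7 line; cpd (DMSO) 24 h, 37 °C, 5% CO2; Amplite luciferase reagent 10 min RT; luminescence readout. qHTS format.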
Starred values were filed as active, the others as inactive; ? = inconclusive; . = not tested or not shown; [ ] = remark or other dose. Most compounds without a hit are left out; they make up all but 7.4% or so of the library. Calls come from the whole dose curve; as a rule, active = well fitted curve in the direction sought with a large enough effect; inconclusive = small, poorly fitted or top-dose-only effect, or another doubt; inactive = no such curve, though single readings can be large; an effect the other way counts as inactive or inconclusive. Potency is the fitted concentration of half-maximal effect.

SMILES	p53 reactivation	ELG1 genotox	SMN2 splice up	FLuc modulator	Rab9 prom act	NPC1 promoter act
O=C(NNc1c2ccccc2nc2ccccc12)c1cccc(O)c1	0%	-7%	-34%	24µM*	-1%	0%
CCOC(=O)c1c(O)c2ccccc2oc1=O	-1%	0%	.	?	-1%	-2%
COc1cc(OC)cc(-c2cc3ccc(OC)cc3cn2)c1	?	?	.	0.27µM*	?	?
O=C1CN(C(=O)CNCc2ccccc2Cl)c2ccccc2N1	0%	1%	.	2%	-3%	0%
COC(=O)c1c(NC(=O)COC(=O)CC(NC(C)=O)c2ccccc2)sc(C)c1C (stereo not given)	3%	3%	.	-1%	-1%	3%
O=C(CCNC(=O)C1CCN(S(=O)(=O)c2ccc(F)cc2)CC1)NCc1ccccc1Cl	-2%	-1%	.	2%	-2%	-9%
O=c1[nH]c(N/N=C/c2cc3c(cc2[N+](=O)[O-])OCO3)nc2ccccc12	9%	4%	.	-2%	-2%	4%
C/C(N)=C(/C#N)C(=O)CSc1ccccc1F	3%	?	?	?	3.5µM*	?
CCN[C@H]1CN(CCCOC)S(=O)(=O)c2sc(S(N)(=O)=O)cc21	-1%	-9%	.	-2%	-4%	5%
CC(C)NC(=O)c1cc2c(s1)CCCC2	10%	10%	-17%	?	-5%	-2%
CCOC(=O)c1c(C)oc2ccc(O)c(CN(C)C)c12	-2%	-19%	-5%	-3%	-1%	-5%
CCc1ccc2oc(C(=O)Nc3nc(-c4ccc(F)cc4)ns3)c(C)c2c1	.	.	6%	6.7µM*	.	.
Cc1cc(C)n2nc(-c3ccccc3)cc2n1	13%	?	.	7.6µM*	3.2µM*	?
COc1ccc(Cl)cc1C(=O)Nc1ccc2oc(-c3ccc(C(C)(C)C)cc3)nc2c1	.	.	-5%	9.5µM*	.	.
CC#CCN1c2ccccc2[C@]23C[C@@H](C(=O)OC)N(S(=O)(=O)c4c(C)noc4C)C2=NC(C(=O)OC)=C(C(=O)OC)[C@H]13	.	.	22%[9.22 µM]	.	.	.
COc1ccc(CCNC(=O)CSc2nc3ccccc3nc2Cc2ccc(C)cc2)cc1OC	.	.	-2%	-9%	.	.
O=C(N/N=C/c1ccc2c(c1)OCO2)c1ccc(COc2cccc3cccnc23)cc1	12%	0%	7%	5.4µM*	?	18%
CN(C)c1ccc(/C=N/Nc2nc3ccccc3o2)cc1	15%	?	.	0.54µM*	0.1µM*	?
Clc1ccc(N=C2SCC3CCCCN23)cc1 (stereo not given)	?	26%	.	9.5µM*	2.5µM*	4µM*
CC(C)CN(C(=O)COC(=O)CSc1ccc([N+](=O)[O-])cc1)C1CCS(=O)(=O)C1 (stereo not given)	-3%	2%	.	-3%	-4%	-3%
c1ccc2c(c1)CCN(c1nc3cc4c(cc3s1)OCCO4)C2	-29%	?	.	0.11µM*	?	?
CCC1=Nc2ccccc2-c2nnc(SC)nc2O1	2%	-8%	2µM*	-2%	3%	-5%
Cn1nc(C(=O)NC2CCCCC2)c2c1-c1ccccc1S(=O)(=O)C2	4%	0%	.	-3%	-6%	-3%
O=C1COC(c2ccccc2O)=NN1CCCN1CCCC1	.	.	-4%[9.22 µM]	.	.	.
c1ccc(Nc2nc(N3CCCCC3)nc(N3CCCCC3)n2)cc1	7%	-4%	-19%	6%	-5%	0%
SMILES	p53 reactivation	ELG1 genotox	SMN2 splice up	FLuc modulator	Rab9 prom act	NPC1 promoter act
O=C(Nc1cccc(F)c1)N1CCCC2(CCN(C(=O)c3cc(C(F)(F)F)cc(C(F)(F)F)c3)CC2)C1	.	.	-5%	.	.	.
Cc1[nH]cnc1C(=O)N/N=C/c1c(Cl)cccc1Cl	18%	24%	.	15µM*	?	?
Cn1c(CCCOc2ccc(Cl)cc2Cl)nnc1SCC(=O)Nc1ccc(F)c(Cl)c1	1%	0%	1%	-10%	3%	-5%
CC(=O)c1csc(Nc2ccccc2Cl)n1	13%	?	.	19µM*	2.8µM*	3.2µM*
COc1cccc(C(=O)NC(=S)Nc2ccc(Cl)c(C(=O)O)c2)c1	.	.	-3%	?	.	.
COc1ccc(N(CC(=O)N2CCN(c3cccc(OC)c3)CC2)S(=O)(=O)c2c(C)noc2C)cc1	.	.	-1%	-11%	.	.
COc1ccc2nc3c(cc2c1)Cc1ccccc1-3	.	.	0.5µM*	.	.	.
c1ccc(-c2nccnc2-c2ccccc2)cc1	-1%	0%	.	5%	2%	-2%
CC(C)Oc1ccc(C(=O)NCC(=O)N2CCN(S(=O)(=O)/C=C/c3ccccc3)CC2)cc1	-2%	-3%	.	1%	-1%	-2%
O=C(Nc1ccc(COc2ccccc2)cc1)Nc1cccc(C(=O)O)c1	-1%	11%	.	0.85µM*	2.8µM*	?
COC(=O)c1ccc(NC(=O)CS(=O)(=O)c2ccccc2)cc1	-9%	5%	.	-12%	20%	0%
CN1C(=C2C(=O)OC(C)(C)OC2=O)Sc2ccccc21	2%	?	13%	15µM*	2.5µM*	3.5µM*
O=C(N/N=C/C(Br)=C/c1ccccc1)c1ccccc1[N+](=O)[O-]	.	3%	.	?	0%	-3%
COc1ccc2nc(NC(=O)CSc3cn[nH]n3)sc2c1	?	?	.	6.7µM*	4µM*	?
CC(C)(C)OC(=O)N/N=C/c1ccc(Br)cc1	?	?	11µM*	12µM*	1.6µM*	?
Cn1nc(-c2ccccc2F)c2cc(C(=O)NCc3ccccc3Cl)sc21	.	.	6%	-7%	.	.
S=C(NCCc1ccccc1)NCc1cccs1	21%	?	10µM*	?	?	?
COC(=O)[C@@H]1C[C@@]1(C)[C@@H](NC(=O)OCc1ccccc1)c1ccccc1	.	.	-88%	.	.	.
CCN(CC)S(=O)(=O)c1cccc(N=Nc2c(O)c3ccccc3oc2=O)c1	12%	-2%	.	27µM*	16%	28%
